This is a sample that favours compounds with a hit; in the whole collection about 11% have one here.
IMPase cell inh = membrane-permeable compound that blocks inositol monophosphatase. CHO-M1 cells, IP1 accumulation, HTRF TR-FRET ratio. AID 901. P97697. 120,000 tested, under 10 active. inhibition (IP1 accumulation), % at 46.1 µM; active = well fitted curve in the direction sought with a large enough effect in the signal ratio, not every such curve was filed as active; inconclusive = small, poorly fitted or top-dose-only effect, or a change in a side signal; inactive = no such curve, though single readings can be large or run the other way; the % refers to the signal ratio;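 note: cells stimulated with carbachol in lithium chloride buffer; plate controls were DMSO basal wells for no effect and reference inhibitor wells for full effect; higher means more IMPase inhibition seen as more IP1 and lower FRET ratio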
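The IP-One HTRF competitive assay in carbachol-stimulated CHO-M1 cells quantifies cellular IP1. Compounds spanned up to 46 uM final, and activity is expressed as AC50 from concentration-response fits of the ratio and donor data.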
IMPase Li cell = membrane-permeable IMPase blocker, potentiated with lithium | CHO-M1 cells, IP1 TR-FRET (IP-One), carbachol + lithium | Potency, µM (titrated, usually from 59.4 µM), without a hit: top-dose activity, negative = IMPase inhibition, most hits filed as inhibitors | 0.35% of 210,000 active; active = well fitted curve in the direction sought with a large enough effect; inconclusive = small, poorly fitted or top-dose-only effect, or another doubt; inactive = no such curve, though single readings can be large; an effect the other way counts as inactive or inconclusive;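 note: IP1 builds up when IMPase is blocked and the TR-FRET signal falls; potency is the fitted concentration of half-maximal effect; plate controls were basal vehicle for no effect and high inhibitor control for full effect; nearly all actives have a fitted effect of over 50% in size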
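CHO cells stably expressing M1 receptor (2000/well) were cultured 16–30 h, then exposed to compounds with a small lithium addition for 30 min at 37C. IP1 was measured by TR-FRET competition; AC50 from Hill fits.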
ALDH1A1 inh = blocks purified human ALDH1A1 activity; P00352; Purified ALDH1A1, NADH fluorescence, propionaldehyde substrate; Potency, µM (highest dose often 75.3 µM), for inactives: at the top dose activity, negative = inhibition, usual class: inhibitors; 7.3% of 220,000 active; AID 1030;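 note: potency is the fitted concentration of half-maximal effect; plate controls were no enzyme wells and a reference inhibitor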
Target sequence (P00352 whole entry, looked up): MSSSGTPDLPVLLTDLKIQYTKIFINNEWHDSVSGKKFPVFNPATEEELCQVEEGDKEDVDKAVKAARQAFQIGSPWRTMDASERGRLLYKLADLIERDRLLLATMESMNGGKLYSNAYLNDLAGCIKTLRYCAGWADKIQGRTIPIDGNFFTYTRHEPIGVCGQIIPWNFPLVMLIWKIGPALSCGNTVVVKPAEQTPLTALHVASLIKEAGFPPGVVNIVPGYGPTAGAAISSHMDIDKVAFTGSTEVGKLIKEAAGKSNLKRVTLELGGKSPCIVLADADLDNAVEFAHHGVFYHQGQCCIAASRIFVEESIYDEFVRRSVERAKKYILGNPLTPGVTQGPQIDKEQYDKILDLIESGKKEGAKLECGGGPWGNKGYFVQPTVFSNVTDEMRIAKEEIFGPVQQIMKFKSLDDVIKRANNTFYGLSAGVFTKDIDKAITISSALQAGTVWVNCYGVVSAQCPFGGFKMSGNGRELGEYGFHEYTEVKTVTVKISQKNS
ALOX12 inhib = blocks human 12-lipoxygenase activity; Potency, µM (titrated, usually from 57.1 µM), inactives show at the top dose activity change, negative = inhibition, most hits filed as inhibitors; 0.12% of 150,000 active; purified 12-hLO, xylenol orange hydroperoxide absorbance; P18054; active = well fitted curve in the direction sought with a large enough effect; inconclusive = small, poorly fitted or top-dose-only effect, or another doubt; inactive = no such curve, though single readings can be large; an effect the other way counts as inactive or inconclusive; note: potency is the fitted concentration of half-maximal effect; nearly all actives have a fitted effect of over 55% in size
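Lipoxygenase turnover measured by absorbance at 573 and 405 nm after Fe-XO development. Human 12hLO 150 nM, arachidonate 40 uM, pH 7.0 Hepes buffer with detergent; 15 min compound preincubation, 30 min reaction.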
PNC inhibitor = perinucleolar compartment assembly inhibition | PC3M PTB-GFP, PNC prevalence imaging, 16 h; hits give low values | AID 2417 | 3.1% of 140,000 active | activity change (PNC), negative = inhibition, % at 10 µM;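 active = readout at or below -70, meaning at least 70% loss of cells showing the perinucleolar compartment, a nuclear body marking cancer cells; inconclusive = readout between -30 and a set limit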;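 note: plate controls were DMSO wells for no effect and camptothecin positive control wells for full effect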
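Compounds are pinned in duplicate onto adhered PC3M cells stably expressing GFP-tagged PTB and incubated 16 h at 37 C. Cells are then fixed, nuclei stained with Hoechst, and PNC-positive cells counted.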
HPGD block = blocks human HPGD enzyme activity. 4.3% of 150,000 active. AID 894. Potency, µM, for inactives: at the top dose activity change, negative = inhibition, hits mostly inhibitors. P15428. purified HPGD, NADH fluorescence kinetic, PGE2 substrate; note: potency is the fitted concentration of half-maximal effect
Target sequence (P15428 whole entry, looked up): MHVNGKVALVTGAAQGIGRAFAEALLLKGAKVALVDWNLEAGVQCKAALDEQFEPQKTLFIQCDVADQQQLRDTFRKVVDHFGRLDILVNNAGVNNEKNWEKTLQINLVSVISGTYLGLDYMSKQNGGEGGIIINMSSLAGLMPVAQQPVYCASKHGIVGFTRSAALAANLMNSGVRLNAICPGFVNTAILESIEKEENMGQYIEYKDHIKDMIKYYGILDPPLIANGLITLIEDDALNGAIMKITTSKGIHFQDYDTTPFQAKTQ
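NADH formation kinetics: reaction with 30 uM PGE2 and 1 mM NAD+ (final), 20 nM enzyme, Tris-HCl pH 8 with Tween 20, after 15 min compound preincubation at room temperature. Fluorescence change, last versus first of five reads.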
Active calls of the source: *; ? = inconclusive; . = no result shown; [ ] = another dose, or the depositor's remark. Unless noted, calls come from the whole dose curve; as a rule, active = well fitted inhibition curve with a large enough effect (not every such curve was filed as active); inconclusive = small, poorly fitted or top-dose-only effect, or another doubt; inactive = no such curve, though single readings can be large or run the other way. Unless noted, % is set by controls: 0 for no effect and ±100 for the full control effect.

SMILES | IMPase cell inh | IMPase Li cell | ALDH1A1 inh | ALOX12 inhib | PNC inhibitor | HPGD block
CC(C)=CCC/C(C)=C/CO/N=C1/C[C@@H](O)[C@@H](O)[C@@H]2[C@@H]3C(=O)N(Cc4ccccc4)C(=O)[C@H]3CC[C@@H]12 | . | . | 5%[13.5 µM] | . | . | .
O=C(c1ccc(Cl)cc1Cl)N1CCC(c2nc3c(nnn3Cc3ccco3)c(=O)[nH]2)CC1 | -1 | 17% | 2% | -19% | ? | 20µM*
COC(=O)c1ccc(C(=O)Nc2ccc3nc(-c4cccnc4)[nH]c3c2)cc1 | -2 | 6% | 11% | 7% | -83* | -9%
Cc1ccc(-c2csc(NC(=O)CSC3=NCCS3)n2)cc1 | 12 | 13% | -12% | -1% | -25 | -17%
COc1ccc(S(=O)(=O)N(C)C)cc1NCC(=O)Nc1ccc(Br)cc1F | . | 15% | 11µM* | -12% | 0 | -14%
Cc1cc(/C(N)=N/OC(=O)c2ccccc2Cl)no1 | . | . | 2% | . | . | .
COc1cccc(-c2nccc(-n3ccnc3)n2)c1 | . | 1% | 4% | 2% | . | -16%
CCOCCCNC(=O)c1ccc2c(c1)ncn2C1CCCC1 | -8 | 13%[38.3 µM] | ? | 2% | -23 | 18µM*
CCOC(=O)c1cccc(NC(=O)CNS(=O)(=O)c2cccs2)c1 | 1 | -2% | -5% | -1% | -100* | -10%
COc1ccc(N2CCn3c2nc2c3c(=O)n(CCCc3ccccc3)c(=O)n2C)c(OC)c1 | 3 | 25%[38.3 µM] | 20µM* | -5% | 18 | -29%
COCCCNC(=O)c1ccc(N(C)S(=O)(=O)c2ccc(OC)cc2)cc1 | 6 | 4% | -5% | 2% | ? | 1.1µM*
COC(=O)N1CCC[C@@]2(CCN(Cc3cc(C(F)(F)F)cc(C(F)(F)F)c3)C2)C1 | . | -2% | 12% | 0% | . | -6%
COc1cc(C(=O)NNC(=O)Nc2ccc([N+](=O)[O-])cc2)cc(OC)c1OC | . | -4% | -1% | . | . | .
O=C(c1ccc(F)cc1)c1cnc(Nc2ccccc2)s1 | . | -3% | -2% | . | . | .
COc1ccccc1N1CC(C(=O)OCC(=O)c2ccc(F)cc2)CC1=O (stereo unspecified) | 4 | -6%[38.3 µM] | -13% | 1% | 58 | -14%
Nc1ccn([C@@H]2CC[C@H](CO)O2)c(=O)n1 | -4[20.6 µM] | -10% | 8%[20.9 µM] | 1%[25.6 µM] | . | -2%
Clc1ccc(OCc2nc3ccccc3n2Cc2ccccc2)c(Cl)c1 | 5 | . | . | . | . | .
CC(=O)Nc1c(I)cc(I)c(C(=O)O)c1I | . | 8% | 8% | 1% | . | -1%
O=C(O)CCC(=O)NC1CCCCC1 | 0 | 21%[38.3 µM] | -8% | 10% | -12 | -4%
C[C@H](N)CCCP(=O)(O)O | . | -7% | ? | . | . | .
CCN(CC(=O)N1CCCCCC1)S(=O)(=O)c1ccc(Cl)cc1 | 0 | 1%[38.3 µM] | -11% | -3% | -1 | -10%
CC(=O)c1c(NCc2ccccc2)nc(=O)n(-c2ccccc2)c1C | 2 | 6%[38.3 µM] | 14µM* | -6% | 13 | -21%
CSC1=C(C#N)C2(CCCC2)C(C#N)=C(N)N1 | -1 | -3%[38.3 µM] | ? | -13% | 23 | -5%
COC(=O)CS(=O)(=O)c1nnc([C@H](Cc2ccccc2)NC(=O)OC(C)(C)C)o1 | 20 | 58%[38.3 µM] | 8.9µM* | -6% | ? | 11µM*
O=C(CNC(=S)NC(=O)c1ccco1)c1ccccc1 | 2 | -6%[38.3 µM] | 20µM* | -10% | -5 | -14%
SMILES | IMPase cell inh | IMPase Li cell | ALDH1A1 inh | ALOX12 inhib | PNC inhibitor | HPGD block
Cc1c(C(=O)N2CCCCC2)sc(NC(=O)c2ccco2)c1C#N | 8 | 5% | -10% | 6% | 52 | 16µM*
COc1ccc(OC)c(N(CC(=O)Nc2cccnc2)S(=O)(=O)c2ccc(C)cc2)c1 | 2 | 19%[38.3 µM] | -7% | 12% | 13 | 7.1µM*
Nc1sc(-c2ccccc2)c(Cc2ccccc2)c1C(=O)O | . | -2% | 10µM* | . | . | .
N#CC1=C2SCN(Cc3ccccc3)CN2C(=O)CC1c1cccs1 (stereo unspecified) | ? | 11µM* | 11µM* | -20% | -19 | 20µM*
CC1CCc2c(sc(NC(=O)c3ccccc3C(=O)O)c2C#N)C1 (stereo unspecified) | . | -2% | ? | . | . | .
CCOC(=O)C1(CCOc2ccccc2)CCN(Cc2ccc(C)o2)CC1 | . | 30% | 18µM* | . | . | .
O=C(O)CCN1c2ccccc2Sc2ccccc21 | . | . | 14% | . | . | .
CN(C)C(=O)c1ccc(-c2cncnc2NCCc2cnc[nH]2)cc1 | . | 5% | -1% | . | . | .
Cc1sc(NC(=O)C2CCCO2)c(C#N)c1C (stereo unspecified) | 0 | 27%[38.3 µM] | 25µM* | 8% | -92* | -27%
N#C/C(=N\Nc1ccccc1Cl)C(=O)c1ccccc1 | 7 | 29%[38.3 µM] | -67% | 2% | 26 | 28µM*
CNc1nc(SCc2ccccc2Cl)nc2c1CCCC2 | 15 | 14% | 0% | -3% | 18 | -7%
CCN(CC)CCCCCCCCOC(=O)c1cc(OC)c(OC)c(OC)c1 | 0 | 11% | -11% | 28% | . | -15%
CC(CN1CCOCC1)C(=O)c1ccccc1 (stereo unspecified) | -5 | 9%[38.3 µM] | 32µM* | 4% | 58 | -5%
CCC(Sc1nnc2c(n1)[nH]c1ccccc12)C(=O)Nc1nnc(C(C)C)s1 (stereo unspecified) | -3 | . | . | . | . | .
CCCCc1nnc(NC(=O)Cn2cnc3ccccc3c2=O)s1 | . | 10% | -16% | . | . | .
COC(=O)[C@H](Cc1ccccc1)NC(=O)[C@]1(C)C[C@H]1[C@H](NC(=O)OCc1ccccc1)c1ccccc1 | . | 1% | ? | -2% | . | -17%
CCc1cc2ccccc2nc1SCC(=O)N1CCN(C(=O)c2ccco2)CC1 | -5 | 15%[38.3 µM] | -14% | -8% | -19 | -13%
OC(CNCc1ccc(Cl)cc1)C(F)(F)F (stereo unspecified) | . | -1% | 2% | . | . | .
CCOc1cccc(N2C(=O)CC(NNC(=O)c3ccc(Br)o3)C2=O)c1 (stereo unspecified) | . | . | 11µM* | . | . | .
COc1ccc(OCCCC(=O)NCC(C)C)cc1 | -1 | 13%[38.3 µM] | 5% | -4% | ? | 25µM*
CC(C)(C)c1ccc(OCC(=O)N/N=C/C2CC=CCC2)cc1 (stereo unspecified) | . | 3% | 32µM* | . | . | .
Nn1c(SCC(=O)NC2CCCCC2)nnc1C1CC1 | 17 | 10%[38.3 µM] | 24µM* | 2% | ? | -10%
CCCCCC(=O)NNC(=S)NC(=O)c1cccc([N+](=O)[O-])c1 | . | -6% | 1.3µM* | -11% | 14 | 10µM*
